Assay results: PubChem BioAssay
Calls of active or inactive are those of the source.

test: plasmodial surface anion channel blockers, osmotic lysis – cell-based, P. falciparum Indochina, OD700, 1 h, primary screen (AID 1154); conditions: P. falciparum Indochina infected RBC osmotic lysis, higher = more signal, called active from +8 up or from −8 down

z-score, inactive:
C=CCOC(=O)[C@@H]1[C@H]2C(=O)O[C@H](c3ccccc3)[C@H](c3ccccc3)N2[C@H](c2ccc(OCCOC(=O)[C@H]3C[C@H]4C(=O)N5CCC[C@H]5C(=O)N4[C@H]3c3ccc(O)cc3)cc2)[C@@]12C(=O)Nc1ccccc12 3.21
C[C@@H]1CC[C@H]2C(=O)N3[C@@H](CC[C@@H](C)[C@@H]3c3cccc(N4CCOCC4)c3)C(=O)N2[C@H]1c1cccc(N2CCOCC2)c1 0.43
COc1ccc(-c2ccccc2[C@@H]2N[C@H](C(=O)O)CC[C@H]2C)cc1 0.908
CN1CCC(CCCO)=CC1C1CC1 (stereo unspecified) -0.369
C=CCC(OC(C)=O)[C@@H]1[C@@H](N(Cc2cc3ccccc3o2)C(=O)c2ccc(C)cc2)c2cc(OCCCO)ccc2N1C(=O)c1ccc2ccccc2n1 (stereo partly specified) 0.834
C[C@H]1COC(=O)[C@H](Cc2ccccc2)NC(=O)[C@@H](C)COC(=O)[C@H](Cc2ccccc2)NC1=O 0.162
CCN1C(C)=C(C(=O)OC)[C@@H](c2ccccc2)N2C(=O)[C@@]3(C(=O)OC)O[C@@]12[C@@H]1C(=O)N(c2ccccc2)C(=O)[C@@H]13 0.69
CCCC/C=C/[C@H]([C@@H](O)Cc1ccccc1)N(CC#Cc1ccccc1)Cc1ccccc1Br 2.63
CO[C@@H]1COC(=O)[C@H](C)NC(=O)CC=C[C@@H](C)[C@H](NS(=O)(=O)c2ccc(C)cc2)COC(=O)CC=C[C@@H]1C -0.697
C=CCNC(=O)[C@H]1[C@@H]2C(=O)O[C@@H](c3ccccc3)[C@@H](c3ccccc3)N2[C@@H](c2ccccc2OCCO)[C@]12C(=O)N(C(=O)OCCOC)c1ccc(C#CCC(C(=O)OC)C(=O)OC)cc12 2.93
CC(=O)NCCCC[C@@H]1NC(=O)[C@@H]2C[C@H](C(=O)NCCCCCCN(C)C)[C@H](c3ccc(O)cc3)N2C1=O 1.19
C[C@H]1NC(=O)[C@@H](C)NC(=O)[C@@]23C(=O)N[C@@H](Cc4ccccc4)C2[C@H](C)[C@@]2(C)O[C@H]2C3/C=C/C/C=C\CNC1=O (stereo partly specified) 1.27
CC(C)N1CC=CC23O[C@@H]4/C=C\CCCOC(=O)C4[C@H]2C(=O)N(CCO)[C@@H]3C1=O (stereo partly specified) 2.92
CC(C)CNC(=O)[C@@]1(C)c2ccccc2C(=O)N(Cc2ccc(OC(F)(F)F)cc2)[C@H]1c1ccc(CO)cc1 2.97
CO[C@H]1COC(=O)[C@H](Cc2ccccc2)NC(=O)CC=C[C@@H](C)[C@H](OC)COC(=O)CC=C[C@@H]1C -0.144
CSCC[C@@H]1NC(=O)CC=C[C@@H](C)COC(=O)[C@H](CCSC)NC(=O)CC=C[C@@H](C)COC1=O -0.138
O=C1OCC=C[C@H]2OC34C=CCN(Cc5ccccc5)C(=O)[C@H]3N(CCCCCO)C(=O)[C@@H]4[C@@H]12 (stereo partly specified) 1.52
Cc1ccc(S[C@]2(C(=O)NCCN3CCOCC3)CC(=O)N(C3Cc4ccccc4C3)[C@@H]2c2ccc(CO)cc2I)cc1 6.65
COC(=O)C[C@H]1O[C@]2(C(=O)N(C)c3ccccc32)[C@@H](C)[C@@H]1[Si](C)(C)c1ccc(OC)cc1 2.79
CC/C=C/C(=O)N(C[C@@H]1CCCO1)[C@@H]1CC(C(=O)NCCO)=C[C@H](Oc2c(I)cc(CO)cc2OC)[C@H]1O 1.05
CN1C2C=C(c3ccc(CO)cc3)C(C3C(=O)N(C(N)=O)C(=O)C32)C1c1cccs1 (stereo unspecified) 2.26
C=CCN(C(=O)C1N(c2ccc(CCO)cc2)C(=O)C2C(C(=O)O)C3C=CC21O3)C(C)(C)C (stereo unspecified) 0.0302
C=CCC1=C[C@H]2[C@H]([C@@H]3C=C[C@]2(CC=C)C(=O)[C@]32CO2)[C@@]2(CO2)C1=O 0.348
Cc1ccc(S[C@]2(C(=O)O)CC(=O)N(Cc3ccccc3)[C@@H]2c2ccc(CO)cc2)cc1 2.85
CCCNC(=O)[C@@H]1c2ccccc2C(=O)N(Cc2cc(F)cc(C(F)(F)F)c2)[C@H]1c1ccc(CO)cc1 2.1
O=C1c2ccccc2[C@](Cc2ccccc2I)(C(=O)O)[C@H](c2ccc(CO)cc2)N1C1CCCCC1 3.72
CO[C@H]1COC(=O)[C@H](C)NC(=O)CC=C[C@@H](C)[C@H](NS(=O)(=O)c2ccc(C)cc2)COC(=O)[C@@H](OCc2ccccc2)C=C[C@@H]1C 0.655
COC(=O)c1c(CC[C@@H](CO)NC(=O)N[C@H](Cn2cc(-c3cncn3C)nn2)C(C)C)oc(C(C)=O)c1C(=O)OC 0.88
CC(C)[Si]1(C(C)C)O[C@@H](c2ccccc2)c2cc(C3CC3)nc(-c3ccc(Oc4ccccc4)cc3)c21 0.835

z-score, active:
Cc1ccc(S[C@]2(C(=O)NCCCN(C)C)CC(=O)N(C3CCCCC3)[C@@H]2c2ccc(CO)cc2I)cc1 14
O=C(NCC(O)CO)[C@]1(Cc2ccccc2)N=C(c2ccc(OCCCO)cc2)O[C@@H]1c1ccccc1 (stereo partly specified) 25.1
C=CC[C@]1(C(=O)O)N=C(c2ccc(OCCCO)cc2)O[C@H]1c1ccccc1 11.7
C=C(COC)/C(=C/C[C@@H](OC(=O)c1ccncc1)c1ccc(OCCO)cc1)c1cc(C(=O)OC)ccc1OC 14.6
C=C[C@H](OC)[C@@H](OC(=O)Nc1ccc(SC)cc1)c1ccc(OC)c(O)c1 18.9
[N-]=[N+]=NCc1ccccc1C[C@]1(C(N)=O)N=C(c2ccc(OCCCO)cc2)O[C@H]1c1ccccc1CN=[N+]=[N-] 29.3
C=C(COC)/C(=C/C[C@@H](OC(C)=O)c1cccc(OCCO)c1)c1cc(C(=O)OC)ccc1OC 15.7
